The whole screen tested about 4,800 compounds, of which about 410 (8.5%) showed an effect of 50% or more. For the sample, strong results were picked, then their nearest neighbours and some compounds at random.
Test system: Plasmodium falciparum
Experiment: Confirmatory screen in NF54 pLDH assay, in single point, at 2uM, 72h
Assay type: functional, Erythrocyte
Details: timepoint 72 hour

Structure (SMILES)	% Inhibition
O=C1CCc2cc(N[C@@H](C(=O)N3CCCC3)c3ccccc3)ccc2N1	5%
Cc1ccc(C2C(C(=O)N3CCC(C)CC3)CCC(=O)N2C)cc1 (centres undefined)	-1%
Cc1ccc(S(=O)(=O)N(CC(=O)N[C@@H](C)c2ccccc2)c2cccc(Br)c2)cc1	11%
CC1CCC(c2noc([C@H]3CCO[C@@H]3c3cncc(Br)c3)n2)CC1 (some centres undefined)	59%
Cc1cccc(NC(=O)Cn2ccc(C(=O)Nc3cccc(C)c3C)n2)c1C	-11%
O=C(Nc1ccccc1)C(=O)Nc1ccc2ncc(Cl)n2c1	7%
C[C@H]1CCN(c2nc(-c3ccccn3)nc3c2CCC3)C1	93%
Cc1cnc(C2CCC2)n1CCNS(=O)(=O)c1ccccc1	2%
Cc1ccc2nc(C3CC3)cc(C(=O)N3C[C@@H](O)C[C@H]3CO)c2c1	-1%
Cc1nn(Cc2ccccc2)c2nc(C3CC3)cc(C(=O)N3CCOCC3)c12	1%
CCn1ccc([C@H](C)NC(=O)c2cc(-c3ccc(OC)cc3)nc3c2c(C)nn3C)n1	12%
COc1ccc(-c2noc(Cn3c(=O)c4ccccc4n(CC(=O)NCCc4ccc(OC)c(OC)c4)c3=O)n2)cc1	6%
COc1cccc(Cn2c(=O)c3sccc3n(CC(=O)Nc3ccc4c(c3)OCO4)c2=O)c1	16%
Cc1nn(CC2(O)CCCCC2)c(=O)c(C#N)c1C	-10%
CC(C)Nc1nc2nonc2n2cnnc12	90%
CC1CCCCC1OCCN1CCOCC1C(N)=O (centres undefined)	7%
CC[N+](CC)(CC(=O)OC1CC2CCC1(C)C2(C)C)CC(=O)OC1CC2CCC1(C)C2(C)C (centres undefined)	92%
O=C(CCOCC(F)(F)F)Nc1ccc2c(c1)C(=O)NC2	-5%
COC(=O)c1cc(S(=O)(=O)NCCc2csc(C)n2)cc(F)c1F	-8%
Cc1cc(NC(=O)c2ccc(COc3ccc4ccccc4c3)o2)nn1C	13%
COc1cccc(CCc2ccccc2OC[C@H](CN(C)C)OC(=O)CCC(=O)O)c1	-5%

Structure (SMILES)	% Inhibition
CCCc1ccc(OCCNC(=O)C2CCCC2)cc1	3%
Cn1c(-c2ccc(Cl)c(Cl)c2)c[n+](CC(=O)c2ccc(F)cc2)c1N	-12%
COc1ccc(-c2cnn3c(-c4ccccn4)ccnc23)cc1OC	4%
CC[C@H]1CN2C=NC(N3CCN(C(=O)Cc4ccccc4)CC3)=CC2=N1	25%
O=C(NC[C@H](O)c1ccc(Cl)s1)c1ccsc1	2%
COc1ccc(-n2nc(C)c(Cc3ccc(Cl)cc3)c2O)cc1	12%
Cc1cc2nnc(-c3nc4ccccc4[nH]3)c(N)n2n1	-2%
COc1cccc(CNCCCn2ccnc2)c1OCc1ccc(F)cc1	10%
CCOc1cc(Cl)ccc1C(=O)NC1CCN(C[C@H]2CCOC2)CC1	5%
O=C(O)Cc1cccc(NC(=O)C2C3Cc4ccccc4C32)c1 (centres undefined)	2%
CCN1C(=O)Cc2cc(NC(=O)c3ccc(Br)o3)ccc21	12%
O=C(NCC1CC12CCc1ccccc12)NC1CC2CCC1O2 (centres undefined)	1%
O=C(c1ccccc1)C1C(c2ccccc2)N1C(=O)c1ccc(Cl)cc1Cl (centres undefined)	6%
CNC(=O)C(=O)Nc1ccccc1C(F)(F)F	9%
O=c1nc2n(nc1-c1ccccc1)C1(CCC1)Nc1ccccc1-2	60%
CC(C)c1ccc(NC(=O)CCC(=O)N2CCc3ccccc3C2)cc1	9%
Cc1cc(NS(=O)(=O)c2cccs2)n(-c2ccncc2)n1	9%
O=C(C[C@H]1CCN(S(=O)(=O)c2ccc(F)cc2F)C1)NCc1ccccc1	10%
Cc1ccc(S(=O)(=O)Nc2c(S(=O)(=O)c3ccccc3)c3nc4ccccc4nc3n2CCc2ccccc2)cc1	100%
Cc1ccc(N2C(=O)CN(CC(C)C)[C@H]3CS(=O)(=O)C[C@H]32)cc1	14%
N=C(N)NCc1ccc(COCc2ccccc2)cc1	17%

Structure (SMILES)	% Inhibition
Cc1cccnc1C(F)(F)C(=O)Nc1cc(C)c(O)c(C)c1	11%
CN(C)c1nccc(NC[C@H](N)c2ccccc2)n1	-12%
COc1cccc(CNC(=O)Cn2c(=O)n(C)c(=O)c3c2c(-c2ccccc2)cn3C)c1OC	-10%
C[C@]1(CCc2ccc(O)cc2)Nc2ccccc2-c2nc(=O)c(-c3ccc(F)cc3)nn21	-12%
COc1nc(-c2cccc(C(=O)NCC3CCOCC3)c2)ncc1F	80%
Cc1[nH]ccc1C(=O)N1CC[C@]2(CCN(C(=O)OC(C)(C)C)C2)C1	13%
O=C(CN1CCCC1)N1CCCN(S(=O)(=O)c2ccccc2)[C@H]1c1ccccc1	-2%
Cc1c(NC(=O)C(F)(F)[C@@]2(F)OC(F)(F)C(F)(F)C2(F)F)c(=O)n(-c2ccccc2)n1C	-16%
Cc1cc([C@H](Nc2ccccn2)c2cccnc2)c(NC(=O)c2ccccc2)s1	4%
Nc1nc(C2CC(N)C2)cc(N2CCC(Oc3ccccc3Cl)CC2)n1 (centres undefined)	65%
CCOc1cc(CNC2CCCCC2)cc(Cl)c1OCc1ccc(C)cc1	-4%
O=C1C[C@H](c2nc3cc(Cl)ccc3o2)CN1c1ccc(F)cc1	-13%
Cc1nc2ccc(Cl)cc2c(-c2ccccc2)c1C1=NN(S(C)(=O)=O)[C@H](c2ccccc2Cl)C1	-14%
COc1ccc([C@@H]2C=C(c3ccc(Cl)cc3)N=C3NC(NC(=O)c4ccccc4OC)=NN32)cc1	89%
Cc1cc(C)cc(NC(=O)Cc2nnc3ccc(C(=O)Nc4ccccc4)cn23)c1	8%
Cc1noc(C)c1CN1CCNC(=O)CC1	-14%
COc1ccccc1N(Cc1ccccc1)C1=NC(=[N+](Cc2ccccc2)c2ccccc2OC)c2ccccc21	67%
Cc1ccc(C(=O)N2CC(C)CC(C)C2)cc1NCc1ncc[nH]1 (centres undefined)	8%
O=C(Cc1cccc2ccccc12)NC(C1CC1)C1CC1	-12%
COc1cccc(C(=O)c2c[nH]c(C(=O)NCc3cccc(C(F)(F)F)c3)c2)c1	6%
Oc1cccc(CN2CCC3(CC2)C[C@H](c2ccccc2)CN(C2CC2)C3)c1	29%

Structure (SMILES)	% Inhibition
CCc1ccc(CN2C(=O)c3c(C(=O)OC)ncn3C[C@@]2(C)C(=O)NC2CCCCCC2)cc1	14%
C[C@@H]1C[C@@H](Nc2ccccc2)c2ccccc2N1C(=O)COc1ccc(Br)cc1	10%
Cc1ccc(S(=O)(=O)N2CC[C@H](CC(=O)NCc3ccccc3)C2)c(C)c1	-22%
COc1ccc(CC[C@H](C)NC(=O)NCCCN2CCCC2=O)cc1	11%
O=C(Nc1ccccc1-n1ccnc1)c1cnccn1	-7%
Cc1cccc(C(=O)Nc2ccc(N3CCCCCC3)cc2C(=O)O)c1	-10%
Nc1cc(F)c(Br)cc1Cl	7%
CNC(=O)CNC(=O)c1cccc(Cl)c1	12%
COc1cc(OC)cc(C2(O)CCN(C(=O)CCc3ccccc3F)CC2)c1	-20%
CCn1cc(Cl)c(-c2nnc(-c3cccs3)o2)n1	0%
CO[C@@H](CNc1nc(C)c(S(N)(=O)=O)s1)c1ccc(F)cc1	-17%
CN(Cc1ccsc1)C(=O)c1cc2ccccc2[nH]1	17%
CC(=O)Nc1ccc(C)cc1S(=O)(=O)N1CC=C(c2c(C)n(Cc3ccccc3C)c3ccccc23)CC1	90%
Cc1cc(NC(=O)[C@H](C)OC(=O)c2ccc3c(c2)OCC(=O)N3)on1	-19%
CS(=O)(=O)Nc1ccc(OC(=O)C2C3CCCCC32)cc1 (centres undefined)	11%
N#Cc1c(CN(CCn2cccn2)Cc2cn3ccccc3c2C#N)cn2ccccc12	-22%
CCN1c2cc(C(=O)NCc3ccccc3)ccc2C(=O)N2CCCC[C@H]21	7%
CC(C)N1CCC(NC(=O)NCC2CCCCCCC2)CC1	6%
C[C@H](C(=O)Nc1ccc(F)cc1Cn1ccsc1=O)C1CC1	-14%
CC(C#N)CNCCC(C)c1ccccc1 (centres undefined)	8%
COc1ccc(CCNCC(=O)Nc2c3c(nc4ccccc24)N(C)CC3)cc1OC	6%

Source: ChEMBL document CHEMBL4888484, “Replenishing the malaria drug discovery pipeline: Screening and hit evaluation of the MMV Hit Generation Library 1 (HGL1) against asexual blood stage Plasmodium falciparum ,using a nano luciferase reporter read-out” (2022)
